Data on 88 compounds can be found in PubChem BioAssay AID687022 (Broad Institute, 2013).

SMILES strings stand for the structures. In all, about 1,000 compounds went through this assay and about 360 (36%) were called active. Not all results are given here. A number with no mark means an inactive call.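 Rule for the calls: active = Fitted curve of melting temperature shift crosses the 1.0 threshold at or below the sample's highest valid tested concentration; inconclusive = Flat fit with activity 30 to 70, or invalid fit; inactive = Opposite direction, flat within 30, or no crossing.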

Sequence of Fibroblast growth factor 22 (Homo sapiens) (Q9HCT0 whole entry, looked up): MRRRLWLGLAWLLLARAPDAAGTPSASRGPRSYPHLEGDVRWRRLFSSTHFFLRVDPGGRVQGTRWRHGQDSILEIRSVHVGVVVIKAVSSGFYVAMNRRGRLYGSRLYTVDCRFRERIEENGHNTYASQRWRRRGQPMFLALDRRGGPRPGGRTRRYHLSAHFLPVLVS

This test has as its target Fibroblast growth factor 22 (Homo sapiens) (UniProt Q9HCT0). In words: FGF22 ligand-induced thermal stabilization – biophysical, thermal shift, cherry-pick, FGF22 synaptogenesis inhibitor project, dose response (AID 687022). Note: reference of the scale not given here. The conditions noted are these: recombinant FGF22 thermal shift, SYPRO orange melting; series mostly up to 38 µM.
Turning to `Cc1[nH]c(=O)[nH]c(=O)c1S(=O)(=O)Nc1cccc([N+](=O)[O-])c1C`, the Tm shift activity entry was “inactive”.
`CCCNC(=O)N1CC(=O)N2[C@H](C1)[C@@H](c1ccc(-c3cccc(C)c3)cc1)[C@@H]2CO`: the Tm shift activity result is “inactive”.
In the case of `O=c1cc[nH]c2ccc(Cl)cc12`, the Tm shift activity result was “inactive”.
With `CC(=O)c1cccc(NC(=O)C2CCCN2S(=O)(=O)c2cccs2)c1` (stereo not drawn) the entry was “inactive”; with `COc1ccc(CCC(C)NC(=O)Cc2ccc(OC)c(OC)c2)c(OC)c1` (stereo not drawn), “inactive”.
`CCCN(C)C[C@H]1Oc2cc(-c3ccncc3)ccc2S(=O)(=O)N([C@H](C)CO)C[C@H]1C`: the Tm shift activity entry was “inactive”.
With `O=C1C2C(C(=O)N1CCc1ccccc1)C1C=CC2C12CC2` (stereo not drawn) the entry was “inactive”; with `CCOC(=O)C1CCC(CNCc2ccccc2C)CC1` (stereo not drawn), “inactive”; with `N#CCSc1n[nH]c2nc3c(c(=O)n12)C1(CCCCC1)Cc1ccccc1-3`, “inactive”.
In the case of `COc1cc(C(=O)NC(=S)Nc2ccccc2[N+](=O)[O-])cc(OC)c1OC`, the Tm shift activity entry was “inactive”.
Turning to `C/C(=N\NC(=O)CNC(=O)c1ccncc1)c1ccc(C)cc1`, the Tm shift activity entry was “inactive”.
In the case of `CN(CC(=O)Nc1ccccc1Cl)C(=O)COC(=O)c1nc(Cl)ccc1Cl`, the Tm shift activity entry is “inactive”.
`CCn1c(O)c(C=NCc2ccccc2)sc1=S`: the Tm shift activity entry was “inactive”.
With `C[C@@H]1CN([C@H](C)CO)C(=O)Cc2cc(NS(C)(=O)=O)ccc2O[C@@H]1CN(C)Cc1ccc(C(=O)O)cc1` the entry was “inactive”; with `CC(C)CC#Cc1cnc2c(c1)C(=O)N([C@@H](C)CO)C[C@H](C)[C@@H](CN(C)Cc1ccccn1)O2`, “inactive”; with `O=C(CCc1ccc(S(=O)(=O)N2CCOCC2)cc1)Nc1ccccc1F`, “inactive”.
Next, `C/C=C/c1ccc([C@@H]2[C@H](C#N)N(C(=O)CN3CCOCC3)[C@H]2CO)cc1`: “inactive”; `COc1cc(CCC(=O)OCC(=O)Nc2ccc(C)cc2Br)cc(OC)c1OC`: “inactive”; `CN1CCN(C(=O)C[C@@H]2CC[C@H]3[C@@H](COC[C@H](O)CN3CC3CCCCC3)O2)CC1`: “inactive”.
In the case of `C[C@H]1CN([C@@H](C)CO)S(=O)(=O)c2ccc(/C=C/c3ccccc3)cc2O[C@@H]1CN(C)Cc1ccc(C(=O)O)cc1`, the Tm shift activity entry was “inactive”.
Next, `CCCC#Cc1ccc2c(c1)O[C@H](CN(C)C(C)=O)[C@@H](C)CN([C@@H](C)CO)S2(=O)=O`: “inactive”; `C[C@H]1CN([C@@H](C)CO)S(=O)(=O)c2ccc(C#Cc3ccncc3)cc2O[C@H]1CN(C)C(=O)Nc1ccc2c(c1)OCO2`: “inactive”.
Next, `COc1cc(C2C(C#N)=C(N)Oc3n[nH]c(-c4cccnc4)c32)cc(Br)c1O` (stereo not drawn): “inactive”; `C[C@@H]1CN([C@@H](C)CO)C(=O)CCCn2nncc2CO[C@H]1CN(C)Cc1ccccc1C(=O)O`: “inactive”.
With `CCN1C(=O)c2cccc3c(S(=O)(=O)Nc4ccc(O)c(C(=O)O)c4)ccc1c23` the figure was 0.895% [at 5 µM]; with `O=C(COc1ccc(S(=O)(=O)Nc2ccccc2)cc1)NCc1ccncc1`, “inactive”; with `CN(C)CCN1C(=O)C2C3C=CC(C3)C2C1=O` (stereo not drawn), “inactive”.
Turning to `COCC(=O)N(C)C[C@H]1Oc2cc(C#Cc3ccccc3)ccc2S(=O)(=O)N([C@H](C)CO)C[C@H]1C`, the Tm shift activity result was “inactive”.
Next, `O=C(NCC[C@@H]1CC[C@@H](NC(=O)C2CCOCC2)[C@H](CO)O1)Nc1ccc(Cl)cc1`: “inactive”; `CC(C)NC(=O)Nc1ccc2c(c1)C(=O)N([C@H](C)CO)C[C@H](C)[C@H](CN(C)C(=O)Nc1cccc3ccccc13)O2`: “inactive”; `O=C(O)C1CSC2(CCN(Cc3ccccc3)CC2)N1` (stereo not drawn): “inactive”.
Take `Fc1ccccc1Nc1n[nH]c(=S)s1`: the Tm shift activity entry was “inactive”.
Turning to `O=C(N/N=C/c1cccc(O)c1)c1cc(-c2ccc3c(c2)OCO3)n[nH]1`, the Tm shift activity entry was “inactive”.
In the case of `COc1cc(/C=N/NC(=O)c2ccncc2)ccc1OCC(=O)Nc1cccc([N+](=O)[O-])c1`, the Tm shift activity result was “inactive”.
Consider `CC(=O)N(C)C[C@@H]1Oc2ncc(C#CC(C)(C)O)cc2C(=O)N([C@@H](C)CO)C[C@H]1C`, for which the Tm shift activity result is “inactive”.
Next, `Cc1nc2cc(C(=O)NCc3ccc4c(c3)OCO4)ccc2n1-c1ccc(Br)cc1`: “inactive”; `O=[N+]([O-])c1ccc2oc(/C=C/c3ccc(O)cc3)nc2c1`: “inactive”.
With `C[C@@H]1CN([C@@H](C)CO)C(=O)c2cc(NS(C)(=O)=O)ccc2O[C@@H]1CN(C)Cc1ccc2c(c1)OCO2` the entry was “inactive”; with `C[C@H](CO)N1C[C@H](C)[C@H](CN(C)C(=O)CC2CC2)Oc2ncc(C#CC3(O)CCCC3)cc2C1=O`, “inactive”.
With `O=C(NC[C@@H]1[C@H](c2ccccc2)[C@H](CO)N1C(=O)Cc1cccnc1)C1CC1` the entry was “inactive”; with `CCc1cccc(NS(=O)(=O)c2ccc3c(c2)NC(=O)CC(=O)N3)c1`, “inactive”.
With `CCC(=O)N1CC2(C1)[C@H](c1ccc(-c3cccc(C)c3)cc1)[C@@H](CO)N2S(C)(=O)=O`, the Tm shift activity entry was “inactive”.
With `O=C(C1CCOCC1)N1C[C@@H]2[C@H](c3ccccc31)[C@@H](CO)N2Cc1ccccc1` the entry was “inactive”.
With `CC(OC(=O)c1ccccc1)C(=O)NCCC1=CCCCC1` (stereo not drawn) the entry was “inactive”; with `O=C(COc1cccc(Cl)c1)NCC(c1cccs1)N1CCOCC1` (stereo not drawn), “inactive”.
On to `Cc1cccc(NC(=O)COc2coc(CN3CCc4ccccc4C3)cc2=O)c1`, for which the Tm shift activity result was “inactive”.
Next, `c1ccc(NCc2ccccn2)cc1`: “inactive”.
For the compound `CN1CCN(C(=O)C[C@H]2C=C[C@@H](NC(=O)c3ccc4c(c3)OCO4)[C@H](CO)O2)CC1`, the Tm shift activity entry was “inactive”.
Next, `CN(C)S(=O)(=O)n1cnc([C@@H]2[C@@H]3C(=O)OC[C@@H]3C[C@]23N=CN(Cc2ccccc2)C3=O)c1`: “inactive”.
`O=[N+]([O-])c1ccc2nc(-c3ccc(Cl)cc3)[nH]c2c1`: the Tm shift activity result is “inactive”.
With `Cc1nc2ccc(NC(=O)c3cc([N+](=O)[O-])cc([N+](=O)[O-])c3Cl)cc2s1` the entry was “inactive”; with `O=C(Nc1cccc2ccccc12)c1cccc([N+](=O)[O-])c1`, “inactive”; with `CCc1ccc(NC(=O)c2ccc(-n3cncn3)c([N+](=O)[O-])c2)cc1`, “inactive”.
Next, `COc1cc([N+](=O)[O-])ccc1NC(=O)CN1CCCC1`: “inactive”.
As to `CN=C1NN=C(c2cc(C)n(-c3c(C)n(C)n(-c4ccccc4)c3=O)c2C)CS1`, the Tm shift activity entry is “inactive”.
On to `Cc1ccc(-c2c[n+](CC(=O)Nc3ccc(C)cc3C)c3n2CCC3)cc1`, for which the Tm shift activity entry is “inactive”.
With `COC(=O)Cc1n[nH]c(=O)c2ccccc12` the entry was “inactive”; with `Cn1cccc1/C=N/NC(=O)Cc1cccc2ccccc12`, “inactive”; with `O=C(NCCc1c[nH]c2ccccc12)C(=O)NCC1CCCO1` (stereo not drawn), “inactive”.
As to `N#CCC(=O)Nc1ccc(C(=O)NCCc2c[nH]c3ccccc23)cc1`, the Tm shift activity entry is “inactive”.
With `COc1cccc(S(=O)(=O)Nc2ccc3c(c2)[C@@H]2C[C@H](CC(=O)NC4CCCCC4)O[C@@H](CO)[C@@H]2O3)c1` the entry was “inactive”.
With `C=CCC1c2cccc(C(=O)O)c2C(=O)N1c1cccc(OC)c1` (stereo not drawn) the entry was “inactive”.
Next, `COCC(=O)Nc1ccc2c(c1)[C@H]1C[C@@H](CC(=O)NCc3ccccn3)O[C@H](CO)[C@H]1O2`: “inactive”.
On to `CCOC(=O)c1c(C)oc2cc(Br)c(O)c(Br)c12`, for which the Tm shift activity result is “inactive”.
Regarding `C[C@H]1CN([C@@H](C)CO)C(=O)c2cc(NS(=O)(=O)c3ccc(Cl)cc3)ccc2O[C@@H]1CN(C)C(=O)Nc1ccc2c(c1)OCO2`, the Tm shift activity result is “inactive”.
With `CCC(=O)N1[C@H](CO)[C@@H](c2ccccc2)[C@H]1CN(C)C(=O)CN1CCOCC1` the entry was “inactive”.
With `O=C(c1cccc(F)c1)N1C[C@H]2[C@@H](c3ccccc31)[C@@H](CO)N2C(=O)c1ccccn1` the entry was “inactive”.
With `CCOc1ccc(NC(=O)c2cccc(-n3cccc3)c2)cc1S(=O)(=O)N1CCOCC1`, the Tm shift activity entry was “inactive”.
As to `CC(C)NC(=O)N1[C@H](CO)[C@H](c2ccccc2-c2ccc(F)cc2)[C@@H]1C#N`, the Tm shift activity result was “inactive”.
With `O=C(O)C1CCN(S(=O)(=O)Cc2ccccc2)CC1` the entry was “inactive”; with `COc1ccc(NC(=O)CN(c2ccc(C(C)C)cc2)S(=O)(=O)c2c(C)noc2C)cc1OC`, “inactive”.
Consider `CO[C@@H]1CN(C)C(=O)c2cc(NC(=O)C3CCCC3)ccc2OC[C@H](C)N(CCC(F)(F)F)C[C@H]1C`, for which the Tm shift activity entry is “inactive”.
As for `NS(=O)(=O)c1ccc2c(c1)C(=NO)c1cc(S(N)(=O)=O)ccc1-2`, the Tm shift activity entry was “inactive”.
Regarding `Oc1c(CN2CCOCC2)cc(CN2CCOCC2)c(O)c1O`, the Tm shift activity entry was “inactive”.
Turning to `O=C(Nc1ccccc1Cl)N1[C@H](CO)[C@@H]2c3ccccc3NC[C@@H]21`, the Tm shift activity result is “inactive”.
With `COc1ccc(NS(=O)(=O)c2cc(N=Nc3c(O)[nH]c(=O)[nH]c3=O)ccc2Cl)cc1` the entry was “inactive”; with `COc1ccccc1C(=O)N1C[C@H]2[C@@H](c3ccccc31)[C@H](CO)N2C(=O)C1CCCCC1`, “inactive”.
Consider `N#C[C@@H]1[C@@H](c2ccc(C3=CCCCC3)cc2)[C@H](CO)N1S(=O)(=O)c1ccccc1`, for which the Tm shift activity entry is “inactive”.
Next, `Cc1cccc(C(=O)NNC(=O)c2ccc(NS(=O)(=O)c3cccs3)cc2)c1C`: “inactive”.
On to `COc1ccccc1NC(=O)c1ccc(NC(=O)COC(=O)c2ccc(O)cc2)cc1`, for which the Tm shift activity result is “inactive”.
With `COc1ccccc1N(C)S(=O)(=O)c1ccc(C(=O)Nc2ccc(C(N)=O)cc2)cc1` the entry was “inactive”; with `CCC(C)N(C(=O)COc1ccc(-c2nnco2)cc1)C1CCS(=O)(=O)C1` (stereo not drawn), “inactive”; with `O=C(Nc1cccc(S(=O)(=O)N2CCCCC2)c1)C1=NN(c2ccccc2)C(=O)CC1`, “inactive”.
With `COc1cccc(NC(=O)N[C@@H]2CC[C@@H](CC(=O)Nc3ccccc3)O[C@H]2CO)c1` the entry was “inactive”; with `CN(C)CC(=O)Nc1ccc2c(c1)[C@H]1C[C@@H](CC(=O)NCC3CC3)O[C@H](CO)[C@H]1O2`, “inactive”.
Consider `COC(=O)[C@]1(C)N[C@H](c2ccc(-c3ccccc3)cc2)[C@@H]2C(=O)N(C)C(=O)[C@@H]21`, for which the Tm shift activity entry is “inactive”.
Next, `Cc1ccc(S(=O)(=O)Nc2ccc3c(c2)CC(=O)N([C@H](C)CO)C[C@@H](C)[C@H](CN(C)C(=O)Nc2ccccc2)O3)cc1`: “inactive”; `COc1ccc(C(=O)Nc2ccccc2N2CCOCC2)cc1S(=O)(=O)N1CCOCC1`: “inactive”.
